# This is a sample that favours compounds with a hit; in the whole collection about 3.6% have one here.
# Mtb hypoxia inh: inhibitors of hypoxia-regulated fluorescent reporter in Mycobacterium tuberculosis; M. tuberculosis hypoxia-regulated fluorescent reporter, fluorescence; fluorescence inhibition, % (test concentration not listed); 300,000 tested, 0.1% active; AID 1159583; in the data active = fluorescence inhibition mostly above about 23%, no sharp cut-off; inactive = mostly below about 17%
# Mtb betalactam: beta-lactam sensitization of Mtb H37Rv; M. tuberculosis H37Rv growth with meropenem, percent inhibition; 330,000 tested, 0.27% active; inhibition, % at 25 µM; call rule not given here;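 also: growth measured after seven days incubation then overnight dye step; 0% = bacteria only wells and 100% = bacteria with antibiotic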
# GDH-TPI counter: GDH-TPI coupled enzyme inhibition counter-screen; inhibition, % at 4.8 µM; GDH-TPI coupled enzyme counterscreen, NADH absorbance; 360,000 tested, 1.2% active; AID 588335; in the data active = inhibition above about 30%;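 also: 0% = DMSO wells and 100% = wells lacking the enzyme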
# FBA Mtb inh: inhibitors of M. tuberculosis fructose-bisphosphate aldolase. P9WQA3. purified M. tuberculosis FBA, fluorescence read-out. inhibition, % at 1 µM. 360,000 tested, 2.3% active; in the data active = inhibition above about 27%;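 also: 0% = vehicle and 100% = reference inhibitor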
# Target sequence (P9WQA3 whole entry, looked up): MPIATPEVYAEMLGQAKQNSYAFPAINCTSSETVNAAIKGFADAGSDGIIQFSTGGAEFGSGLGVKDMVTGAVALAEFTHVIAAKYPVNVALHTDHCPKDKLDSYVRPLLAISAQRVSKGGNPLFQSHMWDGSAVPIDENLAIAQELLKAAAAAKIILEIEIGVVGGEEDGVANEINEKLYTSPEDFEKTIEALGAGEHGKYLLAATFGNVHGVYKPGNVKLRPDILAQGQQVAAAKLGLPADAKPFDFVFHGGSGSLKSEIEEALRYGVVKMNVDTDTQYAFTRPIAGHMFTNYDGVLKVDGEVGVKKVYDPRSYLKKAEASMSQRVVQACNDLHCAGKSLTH
# VHR inh abs: blocks human VHR1 dual specificity phosphatase | AID 1654 | P51452 | 290,000 tested, 0.52% active | recombinant VHR phosphatase, pNPP absorbance | inhibition, % at 13.3 µM; in the data active = inhibition above about 50%
# * hit, by the source's call; ? = inconclusive; . = no result given; + = active, no number.
SMILES,Mtb hypoxia inh,Mtb betalactam,GDH-TPI counter,FBA Mtb inh,VHR inh abs
CCOCCCNC(=O)/C(C#N)=C/c1ccc([N+](=O)[O-])o1,11.5,100.4,46.3*,1.1,-8.9
O=C(NN=Cc1ccco1)C1CC1c1ccccc1 (configuration not stated),7.2,.,.,.,.
O=C(NCCN1C(=O)S/C(=C\c2ccccc2Cl)C1=O)C1=COCCO1,2.3,1.6,20.0,1.5,.
CN(C)c1ccc(NC(=O)C2CCCN(S(=O)(=O)c3ccccc3)C2)cc1 (configuration not stated),0.6,7.8,-1.2,-0.3,55.8*
COc1ccc2nc(-c3ccc(N)cc3)[nH]c2c1,.,0.0,30.2,+,4.3
CCOc1ccccc1C=NNc1ccccc1[N+](=O)[O-],2.9,.,.,.,.
NCCCCC1CN=C(N)N1CCc1cccc2ccccc12 (configuration not stated),5.5,.,.,.,.
CCCCc1cc(=O)oc2cc(C)cc(OCC(=O)N3CCC(C(=O)O)CC3)c12,.,-5.8,17.6,123.8*,4.9
O=C1N=C(N2CCCC2C(=O)O)SC1=Cc1ccco1 (configuration not stated),3.2,.,.,.,.
Cc1ccc(-c2ccc(/C=N/n3cnnc3)o2)cc1Cl,.,95.8,36.3*,6.6,-9.5
O=C(NCC(=O)N1CCN(c2cccc(Cl)c2)CC1)c1ccc(Br)o1,-0.2,-2.7,0.7,3.0,.
O=C(N/N=C/c1cn(-c2ccccc2)nc1-c1cc2ccccc2o1)c1ccccc1Br,.,39.4,30.9*,2.5,-0.3
COc1ccc(CNC(=S)NN=Cc2ccncc2)cc1,6.8,.,.,.,.
Cc1ccc(C(=O)NCc2ccc3c(c2)OCO3)c(Cl)c1,.,.,6.2,4.0,.
CN1/C(=C/C(=O)COC(=O)C2COc3ccccc3O2)C(C)(C)c2ccccc21 (configuration not stated),6.0,.,31.6*,3.4,.
COc1cc(/C=N/N(C)c2ccccc2)cc(Cl)c1O,.,96.3,40.5*,-4.1,21.3
Fc1ccc(CN2CCC3C=CCc4cccc(c43)C2)cc1 (configuration not stated),-0.4,.,.,.,.
CC1CN(C(C)CO)C(=O)c2cccc(NS(=O)(=O)c3cn(C)cn3)c2OC1CN(C)CC1CCCCC1 (configuration not stated),13.0,.,.,.,.
CCCc1cc(=O)oc2c3c(cc(OCC(=O)NCCN4CCOCC4)c12)OC(C)(C)CC3,.,-1.4,10.8,180.2*,12.5
Cc1cc(C=NNC(=O)c2ccccc2F)c(C)n1-c1ccccc1,3.4,.,.,.,.
O=C(O)c1ccc(N/N=C2/CCCc3ccccc32)cc1,.,14.4,79.2*,1.8,13.6
O=C(O)c1cc(NN=C/C=C/c2ccccc2[N+](=O)[O-])ccc1Cl,15.8,.,.,.,.
COc1ccc(S(=O)(=O)Nc2ccc3c(c2)C(=O)N(C(C)CO)CC(C)C(CN(C)S(=O)(=O)c2ccc(F)cc2)O3)cc1 (configuration not stated),-2.6,.,.,.,.
Cc1cccc(OCC(=O)NN=Cc2sc(=O)n(Cc3cccc(C(=O)O)c3)c2Cl)c1,1.1,.,.,.,.
O=C(c1ccc(=O)oc1)N1CCN(C(c2ccccc2)c2ccccc2)CC1,13.5,-10.0,39.1*,9.1,31.6
SMILES,Mtb hypoxia inh,Mtb betalactam,GDH-TPI counter,FBA Mtb inh,VHR inh abs
Cc1cc(=O)[nH]c(N/N=C/c2ccc(-c3ccc(F)cc3)o2)n1,.,91.4,37.0*,0.1,14.1
COc1ccc(/C=N/NC(=O)c2ccc(Cn3cc([N+](=O)[O-])cn3)o2)cc1O,.,5.1,37.0*,-0.2,-12.8
O=C(Nc1cccc(-c2cn3cccnc3n2)c1)c1ccc(Br)o1,-4.2,?,19.7,+,20.8
CC1(C)CC(NC(=O)C23CCC(C)(C(=NO)C2)C3(C)C)CC(C)(C)N1 (configuration not stated),0.4,.,.,.,.
Cc1cc(C=NNC(=O)C(=O)NCc2ccccn2)c(C)n1-c1cccc(Br)c1,3.1,.,.,.,.
C#CCOCCOCCOCCNc1nc(N2CCN(C(=O)C(CCCCN)n3cc(C(N)CC(C)C)nn3)CC2)nc(N2CCN(C(=O)C(C(C)CC)n3cc(C(N)CO)nn3)CC2)n1 (configuration not stated),13.3,.,.,.,.
CN(C)/C=C/C(=O)c1ccc(Oc2ccccc2)cc1,-6.5,-4.2,22.0,7.3,21.6
CCCCC(CNC)NCC(NCCCCC1CCCCC1)C(C)C (configuration not stated),8.6,.,.,.,.
COc1cc(C(=O)NCCNc2nc3cc(C)ccc3cc2C#N)cc(OC)c1OC,3.3,-2.4,9.6,12.7,-22.7
COc1ccccc1-c1cc(C(F)(F)F)nc(N2CCN(c3ccccc3)CC2)n1,-1.0,-7.8,-0.9,27.9*,9.5

# Screens (PubChem BioAssay)
